From PubChem BioAssay AID588477 (NMMLSC, 2011)
Active and inactive are the calls of the source.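 The calls were made as follows: active = valid curve fit with half-effect dose at most 10 µM and total binding change across doses of 30 points or more; inactive = the rest.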

What follows are molecules tested on Ras wt (assay: small GTPase nucleotide-binding inhibition, multiplex panel – biochemical, round 1 SAR, Mg buffer, multiplex flow cytometry, selectivity assay for Cdc42 probe extension project, SAR follow-up (AID 588477)). Conditions: GST-GTPase beads, Bodipy-GTP binding; series mostly up to 100 µM.

Row | SMILES | outcome
1 | O=C(C#Cc1ccccc1)c1cccc([N+](=O)[O-])c1 | inactive
2 | COc1ccc(C2CC(c3ccccc3)=NN2c2ccc(S(N)(=O)=O)cc2)cc1 (stereo not drawn) | inactive
3 | NS(=O)(=O)c1ccc(N2N=C(c3ccccc3)CC2c2ccccc2)cc1 (stereo not drawn) | inactive
